Records with an inconclusive call do not appear. Active and inactive are the calls of the source. Calls come from the whole dose curve; as a rule, active = well fitted curve in the direction sought with a large enough effect; inconclusive = small, poorly fitted or top-dose-only effect, or another doubt; inactive = no such curve, though single readings can be large; an effect the other way counts as inactive or inconclusive.
Legend:
[1] = qHTS of pediatric cancer cell lines to identify multiple opportunities for drug repurposing: Primary screen for BT-12 cells (AID 1347101); note: nearly all actives have a fitted effect of over 25% in size; note: potency is the fitted concentration of half-maximal effect;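 for activity change, negative = cytotoxic: plate controls were DMSO for no effect and bortezomib positive control for full effect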
How it was run: (§1)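 Cells (500-1,000/well) rested 5 h, then received compounds for 48 h; metabolically active cells were measured by CellTiter-Glo luminescence. Final concentrations spanned up to 46 µM (MIPE, 11-point) or 0.59 nM-46 µM (NPC, 8-point) in primary screens, 11-point in follow-ups.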

[2] = qHTS of pediatric cancer cell lines to identify multiple opportunities for drug repurposing: Primary screen for Rh18 cells (AID 1347102); note: nearly all actives have a fitted effect of over 65% in size; note: potency is the fitted concentration of half-maximal effect; for activity change, negative = cytotoxic: % is set by controls: 0 for no effect and ±100 for the full control effect
How it was run: (§2)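 Viability after 48 h compound treatment at 37C, 500-1,000 cells/well, read as ATP luminescence with CellTiter-Glo. Primary screens used 11-point (MIPE, 0.78 nM-46 µM) or 8-point (NPC, 0.59 nM-46 µM) final concentrations; follow-up screens used 11-point dilutions.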

[3] = qHTS of pediatric cancer cell lines to identify multiple opportunities for drug repurposing: Primary screen for OHS-50 cells (AID 1347103); note: nearly all actives have a fitted effect of over 40% in size; note: potency is the fitted concentration of half-maximal effect;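 for activity change, negative = cytotoxic: plate controls were DMSO neutral control for no effect and bortezomib positive control for full effect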
How it was run: as §1

[4] = qHTS of pediatric cancer cell lines to identify multiple opportunities for drug repurposing: Primary screen for RD cells (AID 1347104); note: nearly all actives have a fitted effect of over 55% in size; note: potency is the fitted concentration of half-maximal effect;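 for activity change, negative = cytotoxic: plate controls were DMSO for no effect and bortezomib for full effect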
How it was run: (§3)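 ATP-based luminescence (CellTiter-Glo) quantifies viability after a 48-hour exposure. Compounds are dosed across 8 or 11 final concentrations; DMSO and 2.3 µM bortezomib serve as controls.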

[5] = qHTS of pediatric cancer cell lines to identify multiple opportunities for drug repurposing: Primary screen for MG 63 (6-TG R) cells (AID 1347105); note: nearly all actives have a fitted effect of over 50% in size; note: potency is the fitted concentration of half-maximal effect; for activity change, negative = cytotoxic: % is set by controls: 0 for no effect and ±100 for the full control effect
How it was run: as §3

[6] = qHTS of pediatric cancer cell lines to identify multiple opportunities for drug repurposing: Primary screen for control Hh wild type fibroblast cells (AID 1347106);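 note: series mostly up to about 46 µM; % is set by controls: 0 for no effect and ±100 for the full control effect; a drop in luminescence marks cytotoxicity and a rise apparent proliferation; nearly all actives have a fitted effect of over 55% in size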
How it was run: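 Cells (500-1,000/well) in growth media were settled 5 h at 37 degrees C, then given compounds for 48 h. Viability was read as CellTiter-Glo luminescence. Primary runs used MIPE at 11 points (0.78 nM-46 µM) and NPC at 8 points (0.59 nM-46 µM); follow-ups used 11 points.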

[7] = qHTS of pediatric cancer cell lines to identify multiple opportunities for drug repurposing: Primary screen for Rh30 cells (AID 1347107); note: nearly all actives have a fitted effect of over 75% in size; note: potency is the fitted concentration of half-maximal effect; for activity change, negative = cytotoxic: series mostly up to about 46 µM; % is set by controls: 0 for no effect and ±100 for the full control effect
How it was run: as §2

[8] = qHTS of pediatric cancer cell lines to identify multiple opportunities for drug repurposing: Primary screen for Rh41 cells (AID 1347108); note: nearly all actives have a fitted effect of over 70% in size; note: potency is the fitted concentration of half-maximal effect;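 for activity change, negative = cytotoxic: series mostly up to about 46 µM; luminescence drop marks cytotoxic hits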
How it was run: as §3

[9] = qHTS of pediatric cancer cell lines to identify multiple opportunities for drug repurposing: Confirmatory screen for NB1643 cells (AID 1347109); note: potency is the fitted concentration of half-maximal effect; nearly all actives have a fitted effect of over 45% in size
How it was run: as §2

[10] = qHTS of pediatric cancer cell lines to identify multiple opportunities for drug repurposing: Confirmatory screen for A673 cells (AID 1347110);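 note: potency is the fitted concentration of half-maximal effect; cells exposed to compound for 48 h before the viability read; nearly all actives have a fitted effect of over 65% in size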
How it was run: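 qHTS titration format: primary MIPE 0.78 nM-46 µM (11 pts), NPC 0.59 nM-46 µM; confirmation 11 pts. 48 h, CTG luminescence.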

CCn1ccnc1CC1COc2ccccc2O1 (configuration not stated)
inactive: Potency [1] | Potency [2] | Potency [3] | Potency [4] | Potency [5] | outcome [6] | Potency [7]

CC(=O)OCC1=C(C(=O)O)N2C(=O)[C@@H](NC(=O)Cc3cccs3)[C@H]2SC1
inactive: Potency [1] | Potency [2] | Potency [3] | Potency [4] | Potency [5] | outcome [6] | Potency [7]

CN(C)C(=O)Oc1ccc[n+](C)c1
inactive: Potency [1] | Potency [2] | Potency [3] | Potency [4] | Potency [5] | outcome [6] | Potency [7] | Potency [8]

NC(=Nc1ccccc1)Nc1ccccc1
inactive: Potency [1] | Potency [2] | Potency [3] | Potency [4] | Potency [5] | outcome [6] | Potency [7] | Potency [8]

CCOC(=O)c1cnc2c(cnn2CC)c1NN=C(C)C
inactive: Potency [1] | Potency [2] | Potency [3] | Potency [4] | Potency [5] | outcome [6] | Potency [7]

CCCCNc1c(C(=O)OCC)c(C)nc2c1cnn2CC
inactive: Potency [1] | Potency [2] | Potency [4] | Potency [5] | outcome [6] | Potency [7]
active: Potency [3] 34.7 µM

CC(=O)Nc1nnc(S(N)(=O)=O)s1
inactive: Potency [1] | Potency [2] | Potency [3] | Potency [4] | Potency [5] | outcome [6] | Potency [7]

CN(C)CCOC(=O)COc1ccc(Cl)cc1
inactive: Potency [1] | Potency [2] | Potency [3] | Potency [4] | Potency [5] | outcome [6] | Potency [7] | Potency [8]

C[N+](C)(C)CCOC(N)=O
inactive: Potency [1] | Potency [2] | Potency [3] | Potency [4] | Potency [5] | outcome [6] | Potency [7] | Potency [8]

NC(Cc1ccc(Cl)cc1)C(=O)O (configuration not stated)
inactive: activity change, negative = cytotoxic [1] 7.02% [at 0.745 µM] | activity change, negative = cytotoxic [2] 15.1% [at 0.597 µM] | activity change, negative = cytotoxic [3] 9.59% [at 0.73 µM] | activity change, negative = cytotoxic [4] 7.62% [at 0.597 µM] | activity change, negative = cytotoxic [5] 9.57% [at 0.597 µM] | activity change, negative = cytotoxic [6] 6.18% [at 0.597 µM] | activity change, negative = cytotoxic [7] 30.5% [at 0.597 µM]

NC(=O)c1cn(Cc2c(F)cccc2F)nn1
inactive: Potency [1] | Potency [2] | Potency [3] | Potency [4] | Potency [5] | outcome [6] | Potency [7] | Potency [8]

CC(C)(Oc1ccc(CCNC(=O)c2ccc(Cl)cc2)cc1)C(=O)O
inactive: Potency [1] | Potency [2] | Potency [3] | Potency [4] | Potency [5] | outcome [6] | Potency [7] | Potency [8]

C[n+]1cc2c3c(ccc2c2ccc4cc5c(cc4c21)OCO5)OCO3
active: Potency [1] 1.69 µM | Potency [2] 2.06 µM | Potency [3] 2.13 µM | Potency [4] 1.84 µM | Potency [5] 2.31 µM | Potency [7] 2.59 µM | Potency [8] 2.59 µM | Potency [9] 1.02 µM | Potency [10] 1.15 µM

COc1cc(Cc2cnc(N)nc2N)cc(OC)c1OC
inactive: Potency [1] | Potency [2] | Potency [3] | Potency [4] | Potency [5] | outcome [6] | Potency [7] | Potency [8]

CN1C(=O)CC[C@H]1c1cccnc1
inactive: Potency [1] | Potency [2] | Potency [3] | Potency [4] | Potency [5] | outcome [6] | Potency [7] | Potency [8]

Cc1nc2c([nH]1)c(=O)n(C)c(=O)n2Cc1ccco1
inactive: Potency [1] | Potency [2] | Potency [3] | Potency [4] | Potency [5] | outcome [6] | Potency [7] | Potency [8]

C=CCc1ccccc1OCC(O)CNC(C)C (configuration not stated)
inactive: Potency [1] | Potency [2] | Potency [3] | Potency [4] | outcome [6] | Potency [7] | Potency [8]

CCn1nc(C(=O)O)c(=O)c2cc3c(cc21)OCO3
inactive: Potency [1] | Potency [2] | Potency [3] | Potency [4] | outcome [6] | Potency [7] | Potency [8]

C[C@]12C=CC(=O)C=C1CC[C@H]1[C@@H]3C[C@@H](O)[C@](O)(C(=O)CO)[C@@]3(C)C[C@H](O)[C@@]12F
inactive: Potency [1] | Potency [2] | Potency [3] | Potency [4] | Potency [5] | outcome [6] | Potency [7]
active: Potency [9] 6.57 µM | Potency [10] 1.04 µM

CC[N+](C)(C)c1cccc(O)c1
inactive: Potency [1] | Potency [2] | Potency [3] | Potency [4] | outcome [6] | Potency [7]

O=C(CCNNC(=O)c1ccncc1)NCc1ccccc1
inactive: Potency [1] | Potency [2] | Potency [3] | Potency [4] | outcome [6] | Potency [7]

CC(=O)Oc1cc(C(C)C)c(OCCN(C)C)cc1C
inactive: Potency [1] | Potency [2] | Potency [3] | Potency [4] | outcome [6] | Potency [7]

NCCCNCCSP(=O)(O)O
inactive: activity change, negative = cytotoxic [1] 8.37% [at 11.5 µM] | activity change, negative = cytotoxic [2] 9.05% [at 9.22 µM] | activity change, negative = cytotoxic [3] 5.02% [at 11.5 µM] | activity change, negative = cytotoxic [4] 5.99% [at 9.22 µM] | activity change, negative = cytotoxic [5] -7.37% [at 9.22 µM] | activity change, negative = cytotoxic [6] 2.73% [at 9.22 µM] | activity change, negative = cytotoxic [7] 17.5% [at 9.22 µM] | activity change, negative = cytotoxic [8] 20.1% [at 9.22 µM]
